The source made the active and inactive calls.

Experiment [1] is described as follows: anti-His antibody binders, primary screen, artefact control for SMM control protein annotation, biochemical, small-molecule microarray, 635 nm fluorescence (AID 1128).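 Note: score merges feature fluorescence with signal-to-noise for each printed compound spot.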 Particulars: anti-His Alexa647 antibody binding, higher = more signal.
Experiment [2] has as its system Human papillomavirus type 1a E7 protein (residues 1-88). As to the kind of experiment: HPV1a E7 small-molecule binders, primary screen, biochemical, small-molecule microarray, residues 1-88, 635 nm (AID 1129). Particulars: small-molecule microarray binding, fluorescence 635 nm; higher = more signal.
The target in experiment [3] is Focal adhesion kinase 1 (Homo sapiens) (UniProt Q05397). Put plainly: small-molecule microarray binders of FAK, primary screen, biochemical, 635/667 nm fluorescence, BSA, DTT (AID 1130).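 Note: composite of spot emission at 667 nm and signal to noise over triplicate slides.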 The settings on record: PTK2 binding, 635 nm fluorescence, higher = more signal.
Chain of Focal adhesion kinase 1 (Homo sapiens) (Q05397 whole entry, looked up): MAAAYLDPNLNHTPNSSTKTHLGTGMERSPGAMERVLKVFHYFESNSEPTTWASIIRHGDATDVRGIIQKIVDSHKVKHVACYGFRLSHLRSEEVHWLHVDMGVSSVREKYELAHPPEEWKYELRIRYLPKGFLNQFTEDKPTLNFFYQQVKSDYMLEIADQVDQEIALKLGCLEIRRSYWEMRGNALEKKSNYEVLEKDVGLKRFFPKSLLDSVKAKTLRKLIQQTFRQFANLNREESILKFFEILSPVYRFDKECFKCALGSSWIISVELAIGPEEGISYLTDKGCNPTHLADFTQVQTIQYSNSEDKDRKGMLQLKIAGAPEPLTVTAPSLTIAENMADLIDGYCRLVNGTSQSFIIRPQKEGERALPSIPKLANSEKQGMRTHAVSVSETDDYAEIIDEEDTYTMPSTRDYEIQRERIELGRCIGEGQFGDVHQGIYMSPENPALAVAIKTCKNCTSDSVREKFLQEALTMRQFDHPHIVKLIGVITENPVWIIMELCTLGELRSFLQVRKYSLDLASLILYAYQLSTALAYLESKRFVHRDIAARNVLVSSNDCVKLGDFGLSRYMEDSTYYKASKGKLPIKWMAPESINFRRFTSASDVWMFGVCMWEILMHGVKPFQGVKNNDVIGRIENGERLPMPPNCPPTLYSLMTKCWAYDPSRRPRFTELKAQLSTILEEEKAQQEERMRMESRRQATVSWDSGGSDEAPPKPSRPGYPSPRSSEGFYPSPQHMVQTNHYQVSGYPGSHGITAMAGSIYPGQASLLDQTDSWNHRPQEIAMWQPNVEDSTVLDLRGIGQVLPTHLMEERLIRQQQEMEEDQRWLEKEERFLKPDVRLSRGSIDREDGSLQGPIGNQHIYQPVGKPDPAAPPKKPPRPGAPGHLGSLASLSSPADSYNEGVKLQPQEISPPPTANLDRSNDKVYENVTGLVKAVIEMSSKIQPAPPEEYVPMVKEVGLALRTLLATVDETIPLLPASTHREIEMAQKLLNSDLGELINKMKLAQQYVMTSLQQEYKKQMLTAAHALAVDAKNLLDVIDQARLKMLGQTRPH
Experiment [4] relates to Fibrinogen (Alexa647-labelled). Put plainly: fibrinogen binders on compound microarrays, profiling panel, artefact control for SMM control-protein annotation, biochemical, small-molecule microarray, 635/667 nm fluorescence (AID 1131).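 Note: z-score merges 667 nm fluorescence with per-spot signal-to-noise over triplicate slides.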 The settings on record: fibrinogen-A647 binding fluorescence, higher = more signal.
In experiment [5] the target is Follistatin (Homo sapiens) (UniProt P19883). As to the kind of experiment: follistatin binders on small-molecule microarrays, primary screen, biochemical, small-molecule microarray, 635/667 nm fluorescence (AID 1132). The settings on record: FST binding, 635 nm fluorescence, higher = more signal.
Chain of Follistatin (Homo sapiens) (P19883 whole entry, looked up): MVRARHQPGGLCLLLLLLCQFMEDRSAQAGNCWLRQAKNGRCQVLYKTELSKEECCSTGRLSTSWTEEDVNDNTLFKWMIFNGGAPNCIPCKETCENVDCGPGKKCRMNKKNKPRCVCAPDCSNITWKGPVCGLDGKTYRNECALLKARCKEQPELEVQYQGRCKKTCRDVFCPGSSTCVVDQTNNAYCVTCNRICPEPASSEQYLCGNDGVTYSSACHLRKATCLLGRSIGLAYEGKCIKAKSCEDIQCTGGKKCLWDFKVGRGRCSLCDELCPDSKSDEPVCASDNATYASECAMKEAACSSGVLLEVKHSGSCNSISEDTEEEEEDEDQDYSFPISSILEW
Experiment [6] concerns the target Fibroblast growth factor 2 (Homo sapiens) (UniProt P09038). Put plainly: FGF2 binders on small-molecule microarrays, primary screen, biochemical, small-molecule microarray, 635/667 nm fluorescence (AID 1133). The settings on record: small-molecule microarray binding, FGF2, fluorescence 635/667; higher = more signal.
Experiment [7] can be described thus: mitochondrial membrane potential change in A549 cells, profiling panel, cell-based, JC-1 fluorescence, basal, 24 h, 100 nL (AID 1138).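 Note: A549 lung adenocarcinoma cells under basal conditions with no added stimulus; test concentration not given here.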 The settings on record: higher = more signal.
Experiment [8] concerns Lefty1. Put plainly: Lefty1 binders on small-molecule microarrays, primary screen, biochemical, small-molecule microarray, 635/667 nm fluorescence (AID 1139). The settings on record: small-molecule microarray binding, fluorescence 635/667; higher = more signal.
Experiment [9] deals with wheat germ agglutinin (Triticum aestivum), Alexa647-labelled. As to the kind of experiment: wheat germ agglutinin binders on compound microarrays, profiling panel, artefact control for SMM control-protein annotation, biochemical, small-molecule microarray, 635/667 nm fluorescence (AID 1140).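 Note: score merges 667 nm feature emission with signal to noise over triplicate slides.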 Particulars: WGA-A647 binding, 635 nm fluorescence, higher = more signal.
Experiment [10] addresses Luciferin 4-monooxygenase (Photinus pyralis) (UniProt P08659). As to the kind of experiment: firefly luciferase enzyme inhibitors, primary screen, biochemical, luminescence, purified enzyme, 2006 set (AID 1141).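 Note: cell-free assay with purified firefly luciferase at 100 ng per well in PBS; test concentration not given here.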 The settings on record: SteadyGlo luminescence, 30 min, higher = more signal, called active from +8 up or from −8 down.

Chain of Luciferin 4-monooxygenase (Photinus pyralis) (P08659 whole entry, looked up): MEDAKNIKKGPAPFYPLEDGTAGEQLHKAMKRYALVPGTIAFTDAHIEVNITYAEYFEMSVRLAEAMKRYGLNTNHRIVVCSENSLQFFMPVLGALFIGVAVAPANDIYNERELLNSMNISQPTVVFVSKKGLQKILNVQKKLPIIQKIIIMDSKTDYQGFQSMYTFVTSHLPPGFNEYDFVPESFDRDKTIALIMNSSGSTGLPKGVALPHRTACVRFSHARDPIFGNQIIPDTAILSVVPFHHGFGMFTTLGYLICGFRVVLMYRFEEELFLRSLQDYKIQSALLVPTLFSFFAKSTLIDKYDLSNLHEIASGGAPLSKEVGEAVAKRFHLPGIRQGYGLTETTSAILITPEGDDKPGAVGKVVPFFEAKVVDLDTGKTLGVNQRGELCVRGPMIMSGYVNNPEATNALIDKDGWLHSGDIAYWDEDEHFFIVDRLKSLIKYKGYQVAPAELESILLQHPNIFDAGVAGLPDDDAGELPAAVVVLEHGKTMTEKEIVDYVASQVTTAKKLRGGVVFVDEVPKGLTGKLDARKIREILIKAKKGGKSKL
Chain of Fibroblast growth factor 2 (Homo sapiens) (P09038 whole entry, looked up): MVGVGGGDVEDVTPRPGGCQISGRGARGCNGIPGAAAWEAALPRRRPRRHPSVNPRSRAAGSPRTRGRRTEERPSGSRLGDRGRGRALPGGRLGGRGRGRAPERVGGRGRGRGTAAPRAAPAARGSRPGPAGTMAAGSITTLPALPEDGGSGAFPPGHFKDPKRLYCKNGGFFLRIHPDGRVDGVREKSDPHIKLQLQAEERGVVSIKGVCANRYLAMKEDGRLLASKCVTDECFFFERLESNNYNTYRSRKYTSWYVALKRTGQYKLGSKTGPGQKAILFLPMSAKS

On to `CC(C)=CCCC(C)=CC(O)C1C=CC2C(=O)NC(=O)C2N1Nc1ccccn1` (stereo not given), for which the composite z-score in experiment [1] is 1.97; in experiment [2], 1.08; in experiment [3], -0.097; in experiment [4], 0.868; in experiment [5], 1.39; in experiment [6] it was 1.7. For the same compound, the composite z-score stood at 1.54 in [8] and 0.73 in [9]. The z-score in experiment [7] was 0.966; in [10], -1.17 (inactive).
As for `COc1ccc(C(=O)Nc2ccc(CN3C(=O)[C@@]4(O[C@@H](CCn5cc(CCO)nn5)[C@H]([Si](C)(C)c5ccc(OC)cc5)[C@H]4C)c4ccccc43)cc2)cc1`, the composite z-score was found to be 1.17 in experiment [1]; 1.17 in [2]; 0.749 in [3]; 0.874 in [4]; 1.35 in [5]; 1.21 in [6]. The values for the composite z-score in [8] and in [9] were 1.1 and 0.522, respectively. The z-score was -0.326 in [7] and -0.162 (inactive) in experiment [10].
Regarding `COCCn1c(C(=O)N(C)C)cc2c1C[C@H]1CN(C(=O)c3ccccc3)[C@@](Cc3ccc(OC)cc3)(C(=O)OC)[C@@H]21`, the composite z-score in experiment [1] was 1.59; in [2], 1.04; in experiment [3], 0.585; in experiment [4], 0.837; in experiment [5], 0.571; in [6], -0.226. The composite z-score is -0.201 in [8] and 0.94 in experiment [9]. The figures for the z-score in [7] and in [10] were 1.66 and 0.75 (inactive), respectively.
`C=CCNC(=O)[C@H]1[C@@H]2C(=O)O[C@@H](c3ccccc3)[C@@H](c3ccccc3)N2[C@@H](c2ccccc2OCCO)[C@]12C(=O)N(C(=O)OCCOC)c1ccc(C#Cc3ccc(OC)cc3)cc12`: the composite z-score worked out at 0.63 in experiment [1]; 1.19 in [2]; 0.723 in experiment [3]; 0.732 in experiment [4]; 0.406 in experiment [5]; 0.235 in experiment [6]. The composite z-score in [8] was determined as 0.407; in experiment [9], 0.924. The z-score in experiment [7] was -0.844; in [10] it was -1.05 (inactive).
With `CN(C)C(=O)[C@]1(Cc2ccccc2)N=C(c2ccc(OCCCO)cc2)O[C@@H]1c1ccccc1CN=[N+]=[N-]`, the composite z-score was determined as 0.997 in experiment [1]; 1.21 in experiment [2]; 0.438 in experiment [3]; 1.02 in [4]; 1.04 in [5]; 0.287 in [6]. For the same compound, the figures for the composite z-score in experiment [8] and in experiment [9] were 0.463 and 0.569, respectively. Also, the z-score in experiment [7] was 0.829; in experiment [10], 0.361 (inactive).
For the compound `CC(C)(C)N1CC=CC23O[C@@H]4C=CCCOC(=O)C4[C@H]2C(=O)N(CCCCCCO)[C@@H]3C1=O` (stereo not given in full), the composite z-score was 0.129 in [1]; 0.11 in [2]; -0.385 in [3]; -0.959 in experiment [4]; -0.327 in [5]; -1.16 in experiment [6]. Also, the results for the composite z-score in [8] and in [9] were -0.0747 and -1.2, respectively. Further, the z-score in experiment [7] was 0.223; in experiment [10] it was -0.876 (inactive).
On to `COc1ccc(C(O)C2C=CC3C(=O)N(C)C(=O)C3N2N(c2ccccc2)c2ccccc2)cc1` (stereo not given), for which the composite z-score came out at 2.06 in [1]; 0.906 in experiment [2]; 0.167 in [3]; 0.805 in [4]; 1.03 in experiment [5]; 0.149 in experiment [6]. Also, the composite z-score in [8] was -0.729; in experiment [9] it was 1.28. The z-score in [7] is 1.25; in experiment [10], 0.322 (inactive).
For `O=C1OCCC=C[C@H]2OC34C=CCN(c5ccc6ccccc6c5)C(=O)[C@H]3N(CCO)C(=O)[C@@H]4C12` (stereo not given in full), the composite z-score in [1] was -0.75; in experiment [2] it was -0.803; in experiment [3], -0.101; in experiment [4], -0.318; in experiment [5], -0.129; in [6], -0.909. Besides, the composite z-score in experiment [8] is -0.472; in experiment [9], -0.117. Besides, the z-score in [7] is -0.522; in experiment [10], -0.207 (inactive).
With `Cc1ccc(S[C@]2(C(=O)NCCCN(C)C)CC(=O)N(Cc3ccccc3C(F)(F)F)[C@@H]2c2ccc(CO)cc2I)cc1`, the composite z-score is -0.626 in experiment [1]; -0.0904 in [2]; 0.591 in experiment [3]; -0.745 in experiment [4]; 0.0315 in experiment [5]; -0.635 in [6]. The composite z-score in experiment [8] was -1.32; in experiment [9] it was -0.193. Further, the z-score in [7] was 0.281; in experiment [10] it was -0.514 (inactive).
Turning to `O=C1C2C=CC(C(O)c3c(F)cccc3Cl)N(Nc3ccc([N+](=O)[O-])cc3)C2C(=O)N1c1ccccc1` (stereo not given), the composite z-score turned out to be 1.62 in experiment [1]; 1.22 in [2]; 0.682 in experiment [3]; 0.931 in [4]; 1.36 in experiment [5]; 0.589 in experiment [6]. The figures for the composite z-score in experiment [8] and in [9] were 0.948 and 0.844, respectively. Moreover, the results for the z-score in [7] and in experiment [10] were -0.514 and 1.67 (inactive), respectively.
Take `NC(=O)N1C(=O)C2C(C1=O)C1C=C(CCCO)C2C(c2ccc(CN3CCCC3)cc2)N1Cc1cc2c(cc1Br)OCO2` (stereo not given): the composite z-score is 0.197 in [1]; -0.445 in experiment [2]; -0.214 in [3]; -0.713 in experiment [4]; 0.583 in experiment [5]; 1.2 in experiment [6]. Further, the results for the composite z-score in experiment [8] and in [9] were 0.117 and -0.419, respectively. Besides, the figures for the z-score in [7] and in experiment [10] were -0.193 and 0.542 (inactive), respectively.
On to `CCOC(=O)C1=CC[C@@H](c2ccc(OC)cc2)N(S(=O)(=O)c2ccc(C)cc2)[C@H]1CC`, for which the composite z-score in experiment [1] was found to be 1.17; in [2], 1.22; in experiment [3], 0.493; in experiment [4] it was 0.993; in [5], 0.995; in [6], 0.873. Besides, the composite z-score was 0.689 in experiment [8] and 0.902 in experiment [9]. In addition, the z-score was 2.69 in experiment [7] and 1.24 (inactive) in experiment [10].
Consider `CCCC[C@H]1C[C@@H]1[C@@H]1N(C(C)=O)[C@H](c2cccc(OC)c2)CC12CC2`, for which the composite z-score in experiment [1] is -0.101; in experiment [2], 0.173; in [3], 0.17; in experiment [4], 0.832; in experiment [5], -0.631; in experiment [6] it was -0.532. The composite z-score in experiment [8] is -0.613; in experiment [9] it was 0.133. Moreover, the z-score was 0.605 in [7] and 2.15 (inactive) in experiment [10].
As to `C=C(CCCC)/C(=C/C[C@H](OC(=O)c1ccncc1)c1ccc(OCCO)cc1)c1cnc2ccccc2c1`, the composite z-score in experiment [1] amounted to 2.06; in experiment [2], 1.23; in experiment [3], 0.525; in experiment [4] it was 0.892; in [5] it was 1.28; in [6] it was 1.02. Further, the composite z-score in [8] is 1.27; in experiment [9] it was 1.36. In addition, the z-score in experiment [7] was 2.39; in [10], -1.83 (inactive).

The values are drawn from PubChem BioAssay.
